# Compounds with a hit are over-represented: about 9.2% of the library has one in this group of screens.
# ELG1 DNA repair – qHTS screen for small molecules that inhibit ELG1-dependent DNA repair in human embryonic kidney (HEK293T) cells expressing luciferase-tagged ELG1; AID 504467, 2011; HEK293T ELG1-luciferase reporter, luminescence, 16 h; DNA damage induced by 5-fluorouridine; Potency, µM (top dose mostly 46.1 µM), without a hit: at the top dose activity change, negative = inhibition, actives largely listed as inhibitors; 330,000 compounds, 2.3% hits; also: % is scaled to controls: 0 for no effect and ±100 for the full control effect; nearly all actives have a fitted effect of over 55% in size
#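 Cells (2,000 per well) received 5-fluorouridine plus test compound or DMSO and were incubated 16 hr at 37 °C, 5% CO2. Luciferase activity was read by luminescence 30 min after ONE-Glo addition; signal suppression marked inhibition of damage-induced ELG1 function.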
# NPC1 promoter act – qHTS Assay for NPC1 Promoter Activators; 320,000 compounds, 2.4% hits; Huh7 NPC1 promoter luciferase reporter, 24 h; Potency, µM (top dose mostly 9.22 µM), inactives show at the highest dose activation, actives largely listed as activators; AID 485313, 2010; also: % of control where 0% means no effect; nearly all actives have a fitted effect of over 60% in size
#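 Huh7 cells stably carrying NPC1 promoter–luciferase, plated in Opti-MEM with 10% FBS for 2 h, were exposed to compound in DMSO for 24 h at 37 °C; luciferase reagent was added for 10 min and luminescence read.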
# ELG1 genotoxic – qHTS screen for small molecules that induce genotoxicity in human embryonic kidney (HEK293T) cells expressing luciferase-tagged ELG1 | 330,000 compounds, 1.3% hits | AID 504466, 2011 | HEK293T ELG1-luciferase reporter, luminescence, 16 h | Potency, µM (highest dose often 46 µM), inactives show top-dose activity change, positive = activation, hits mostly activators; also: % of control where 0% means no effect; nearly all actives have a fitted effect of over 60% in size
#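 Genotoxicity was scored as increased ELG1-luciferase reporter signal, measured by ONE-Glo luminescence (30 min, room temperature). Compound or vehicle exposure of the HEK293T reporter cells lasted 16 hr at 37°C.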
# FLuc counter – qHTS profiling assay for firefly luciferase inhibitor/activator using purifed enzyme and Km concentrations of substrates (counterscreen for miR-21 project) | Luciferin 4-monooxygenase (Photinus pyralis), P08659 | 360,000 compounds, 6.9% hits | purified FLuc, Km substrates, luminescence inhibition | AID 588342, 2011 | Potency, µM (doses to about 57.5 µM), for inactives: at the top dose activity change, negative = inhibition, usual class: inhibitors;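 also: plate controls were vehicle for no effect and reference inhibitor for full effect; nearly all actives have a fitted effect of over 55% in size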
# Target sequence (P08659 whole entry, looked up): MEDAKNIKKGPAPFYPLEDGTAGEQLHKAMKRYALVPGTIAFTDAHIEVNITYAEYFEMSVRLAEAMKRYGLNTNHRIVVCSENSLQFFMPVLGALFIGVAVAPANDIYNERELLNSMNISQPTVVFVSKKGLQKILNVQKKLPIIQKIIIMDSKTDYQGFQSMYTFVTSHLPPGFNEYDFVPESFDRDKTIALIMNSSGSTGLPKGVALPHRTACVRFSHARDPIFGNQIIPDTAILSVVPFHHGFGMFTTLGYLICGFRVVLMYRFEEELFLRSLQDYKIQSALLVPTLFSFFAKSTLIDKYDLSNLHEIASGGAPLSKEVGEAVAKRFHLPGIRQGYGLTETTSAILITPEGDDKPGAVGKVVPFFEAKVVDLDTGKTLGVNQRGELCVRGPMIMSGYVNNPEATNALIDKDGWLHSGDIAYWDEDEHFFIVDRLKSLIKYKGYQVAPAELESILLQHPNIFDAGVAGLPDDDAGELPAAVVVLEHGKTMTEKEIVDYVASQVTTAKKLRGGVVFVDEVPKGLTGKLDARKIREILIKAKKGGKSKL
#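 Purified P. pyralis luciferase (10nM final) with 10uM D-luciferin and 10uM ATP (Km levels) in 50mM Tris acetate pH 7.5, 10mM Mg acetate, 0.01% Tween-20, 0.05% BSA; qHTS 6-point titration, ~60 µM downward; luminescence read.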
# Rab9 prom act – qHTS Assay for Rab9 Promoter Activators. Potency, µM (doses to about 9.22 µM), for inactives: at the top dose activation, negative = inhibition, hits mostly activators. 320,000 compounds, 2.8% hits. Huh7 Rab9 promoter-luciferase reporter, luminescence, 24 h; also: % of control where 0% means no effect; nearly all actives have a fitted effect of over 60% in size
#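 Cell-based reporter: Huh7 stable for Rab9 promoter-driven luciferase, plated in reduced-serum medium with 10% FBS at 1500 cells/well, compound-treated 24 h at 37 °C, luminescence read after 10 min reagent.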
# SMN2 splice enh – qHTS Assay for Enhancers of SMN2 Splice Variant Expression | AID 1458, 2008 | Potency, µM (highest dose often 46.1 µM), inactives show at the top dose activity change, positive = activation, actives largely listed as activators | HEK293 SMN2-luciferase splicing reporter, luminescence, 30-36 h | 210,000 compounds, 2.8% hits; also: % of control where 0% means no effect; nearly all actives have a fitted effect of over 55% in size
#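 HEK293 cells carry an SMN2 minigene-luciferase reporter in which exon 7 inclusion puts luciferase in frame. Cells were seeded at 2000 cells/well, attached for 10-12 hours, then exposed to compounds for 30-36 hours at 37C before ONE-Glo luminescence.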
# * marks the source's active call; other numbers are inactive results; ? = inconclusive; . = no result shown; [ ] = dose if it differs, or a comment. Calls follow the shape of the dose curve; as a rule, active = well fitted curve in the direction sought with a large enough effect; inconclusive = small, poorly fitted or top-dose-only effect, or another doubt; inactive = no such curve, though single readings can be large; an effect the other way counts as inactive or inconclusive. Potency is read from the fitted curve at half-maximal effect.
SMILES,ELG1 DNA repair,NPC1 promoter act,ELG1 genotoxic,FLuc counter,Rab9 prom act,SMN2 splice enh
O=C1NC(=O)C(=Cc2ccc(N3CCN(C(=O)c4ccccc4)CC3)c([N+](=O)[O-])c2)C(=O)N1,-3.2%,-0.2%,1.0%,21.3µM*,1.6%,.
C/C=C(/C)C(=O)O[C@H]1C(C)=C2C([C@@H]1OC(=O)CCCCCCC)[C@@](C)(OC(C)=O)C[C@@H](OC(=O)CCC)[C@@]1(O)[C@H]2OC(=O)[C@@]1(C)O (stereo partly specified),.,.,.,.,.,-115.1%
CN1C(=O)C(=Cc2ccc(N3CCCCCC3)cc2)C(=O)N(C)C1=O,?,-3.2%,-0.1%,19µM*,-0.1%,.
O=C(Nc1ccc(Br)cc1)c1cccc(S(=O)(=O)N2CCc3ccccc32)c1,.,.,.,3.0%,.,-62.8%
COC(=O)C(O)(c1ccc(NC(=O)NC2CCCCC2)cc1)C(F)(F)F (stereo unspecified),?,?,?,12µM*,?,?
CCCc1cc2c(n1CCO)C(C)C1CN(C(=O)c3ccccc3)C(C)(C(=O)OC)C21 (stereo unspecified),.,.,.,.,.,7.2%
O=C(O)c1ccccc1Nc1cccc(C(F)(F)F)c1,-3.3%,1.2%,-0.2%,15.1µM*,-10.7%,-25.0%
Cc1ccc(OCCOc2cccc(C=C3C(=O)NC(=O)NC3=O)c2)cc1,?,0.316µM*,2.7%,8.49µM*,0.316µM*,.
COc1ccc(NC(=O)CSc2nc(-c3ccco3)cc(C(F)(F)F)n2)cc1OC,.,.,.,2.7%,.,-47.7%
CC(=O)Nc1ccccc1C(=O)OCC(=O)c1ccccc1Cl,?,?,?,9.53µM*,3.55µM*,16.9%
CCCc1cc2c(n1Cc1ccco1)C(C)C1CN(C(=O)c3ccccc3)C(C)(C(=O)OC)C21 (stereo unspecified),.,.,.,.,.,18.2%
CCCCn1c(O)c(C(CC)=NCc2cc(OC)cc(OC)c2)c(=O)[nH]c1=O,16.4µM*,-6.7%,-12.3%,0.8%,2.3%,-12.3%
Cc1nc2ccc(OC(=O)c3ccccc3)cc2s1,-5.4%,1.4%,-3.5%,8.49µM*,-4.4%,.
CCCCn1c(O)c(C(C)=NCc2cccnc2)c(=O)[nH]c1=O,-0.2%,-1.8%,-0.5%,-1.0%,-1.2%,.
COc1cccc(N2C(=O)/C(=C/c3ccc(C)o3)C(=O)NC2=S)c1,3.6%,0.8%,2.3%,15.1µM*,8.9%,.
C=CC(=O)OCC(CC)CCCC (stereo unspecified),.,.,.,.,.,5.2%
C[C@@H]1CN([C@@H](C)CO)C(=O)c2cccc(NC(=O)c3ccncc3)c2O[C@@H]1CN(C)Cc1ccc(-c2ccccc2)cc1,1.0%,.,-1.4%,.,.,.
O=c1[nH]c(=S)[nH]c(O)c1N=Nc1ccc(SC(F)F)cc1,?,3.16µM*,6.51µM*,1.2µM*,3.16µM*,.
CCCn1c(C(=O)c2ccccc2)nc2ccccc21,6.0%,0.2%,-0.2%,-13.5%,-3.3%,-24.3%
COc1cc2c(cc1O)[C@H]1Cc3ccc(OC)c(O)c3CN1CC2,.,.,.,.,.,-9.1%[20.6 µM]
COC1=CC2C3Cc4ccc(OC)c(O)c4[C@]2(CCN3C)CC1=O (stereo partly specified),.,.,.,.,.,3.9%
CC/C=C\C/C=C\C/C=C\C/C=C\C/C=C\CCCC(=O)NCCO,.,.,.,.,.,13.2%
O=C(CSc1ncnc2c1nnn2-c1ccc(F)cc1)NCC1CCCO1 (stereo unspecified),?,-3.0%,1.3%,13.5µM*,3.9%,-20.9%
C=C(C)C#N,.,.,.,.,.,3.9%
c1ccc(P(c2ccccc2)c2ccccc2)cc1,.,.,.,.,.,4.1%
Cc1ccc(/C=C2\C(=O)NC(=S)N(c3ccc(F)cc3)C2=O)o1,12.4%,-0.4%,-17.4%,?,-8.9%,.
Cc1cc(NC(=O)c2noc3c2CCCCC3)no1,?,?,?,15.1µM*,?,?
